Compound activity (PubChem BioAssay)
Compounds with a hit are over-represented: about 1.1% of the library has one in this group of screens.
AmpC inh detg: AmpC beta-lactamase inhibition with detergent present. Potency, µM (doses to about 114 µM), inactives show at the top dose activity change, negative = inhibition, usual class: inhibitors. P00811. AID 485294. AmpC hydrolysis of nitrocefin, absorbance 480 nm, 0.01% Triton. hit rate 0.041% among 370,000;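 note: 0% = no-compound wells and -100% = no-enzyme wells; nearly all actives have a fitted effect of over 25% in size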
Target sequence (P00811 whole entry, looked up): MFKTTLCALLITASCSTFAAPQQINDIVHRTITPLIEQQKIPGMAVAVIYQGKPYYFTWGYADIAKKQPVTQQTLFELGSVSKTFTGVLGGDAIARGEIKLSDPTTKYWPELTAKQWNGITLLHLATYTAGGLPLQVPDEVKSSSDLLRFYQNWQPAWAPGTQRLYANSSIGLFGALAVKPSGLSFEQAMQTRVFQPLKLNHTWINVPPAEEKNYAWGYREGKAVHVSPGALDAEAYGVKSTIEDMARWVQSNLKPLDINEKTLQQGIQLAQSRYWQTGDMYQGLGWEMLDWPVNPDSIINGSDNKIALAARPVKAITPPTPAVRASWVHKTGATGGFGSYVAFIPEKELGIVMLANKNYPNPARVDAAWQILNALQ
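20 mM phosphate pH 7.0 + 0.01% (detergent screen) or 0.0001% Triton X-100; 5.3 nM AmpC reagent; cpd preinc 15 min RT; nitrocefin (800 uM stock) to start; A480 q20 s × 4 min; Activity was normalised to no-enzyme and no-compound control wells.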
Giardia FBPA inh: Giardia lamblia aldolase inhibition. A8B2U2. purified Giardia FBPA. Potency, µM (titrated, usually from 59.6 µM), inactives show at the top dose activity, negative = inhibition, hits mostly inhibitors. hit rate 0.71% among 290,000. AID 2451; note: nearly all actives have a fitted effect of over 55% in size
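Giardia FBPA (40 nM reagent) was preincubated 10 min at RT with compound (up to 57.5 uM final), then substrate plus GAPDH/TPI/NAD/arsenate coupling system with diaphorase/resazurin was added; resorufin fluorescence (525/598 nm) was read after 20 min.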
AMA1 RON2 block: inhibitors of Plasmodium falciparum AMA1-RON2 interaction; hit rate 0.2% among 360,000; Potency, µM (highest dose often 58.2 µM), without a hit: at the top dose activity change, negative = inhibition, usual class: inhibitors; AlphaScreen AMA1-biotinylated RON2 peptide binding;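 note: 0% = vehicle wells and -100% = peptide control; nearly all actives have a fitted effect of over 45% in size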
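AMA1 (3D7) with his tag at 25 nM final met compounds first, then biotinylated RON2 peptide at 25 nM; detection used donor plus acceptor beads, 10 µg/mL apiece, read by AlphaScreen after 30 min at room temperature.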
AmpC no deterg: inhibitors of E. coli AmpC beta-lactamase without detergent; AmpC nitrocefin hydrolysis, absorbance 480 nm, 0.0001% Triton; AID 485341; hit rate 0.52% among 330,000; Potency, µM (titrated, usually from 57.1 µM), inactives show at the highest dose activity change, negative = inhibition, actives largely listed as inhibitors;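 note: plate controls were no compound for no effect and no enzyme for full effect; nearly all actives have a fitted effect of over 20% in size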
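20 mM phosphate pH 7.0 + 0.01% (detergent screen) or 0.0001% Triton X-100; 5.3 nM AmpC reagent; cpd preinc 15 min RT; nitrocefin (800 uM stock) to start; A480 q20 s × 4 min; Activity was normalised to no-enzyme and no-compound control wells.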
* = called active by the depositor; ? = inconclusive; nt = no result given; [ ] = dose if it differs, or a comment. Calls come from the whole dose curve; as a rule, active = well fitted curve in the direction sought with a large enough effect; inconclusive = small, poorly fitted or top-dose-only effect, or another doubt; inactive = no such curve, though single readings can be large; an effect the other way counts as inactive or inconclusive. Unless noted, % is set by controls: 0 for no effect and ±100 for the full control effect; potency is the fitted concentration of half-maximal effect.

SMILES | AmpC inh detg | Giardia FBPA inh | AMA1 RON2 block | AmpC no deterg
Cc1cc2nc3s/c(=C/c4ccc(-c5ccccc5C(=O)O)o4)c(=O)n3c2cc1C | -0.7% | -5.8% | -26.1% | -28.3%
Cc1ccc(/C=N/N2CCN(Cc3ccc(C)cc3)CC2)cc1 | 7.1% | -0.1% | -26.6% | 19.6%
O=C(c1ccco1)N1CC2(CC(c3ccc(Cl)cc3)=NO2)CN1Cc1ccc(Br)cc1 (centres undefined) | nt | nt | -4.6% | nt
Cc1cc2[nH]c(=O)c(=O)[nH]c2cc1S(=O)(=O)N1CCN(c2cccc(Cl)c2)CC1 | -13.9% | -17.9% | -1.0% | -52.9%
O=C(/C=C/c1c(F)cccc1Cl)Nc1ccc(S(=O)(=O)Nc2ncccn2)cc1 | 2.8% | -14.2% | -11.8% | -10.8%
CCc1cc2ccccc2nc1SCC(=O)Nc1cc(OC)c(OC)cc1C(=O)O | 0.1% | ? | 13.2% | 8.91µM*
O=C(CSc1ccc(-c2nc3ccccc3[nH]2)cn1)Nc1ccc2c(c1)OCCO2 | -2.7% | -6.0% | -1.6% | 0.562µM*
Cc1nc2ccc(C(=O)N3c4ccccc4N=C(c4ccc(C(F)(F)F)cc4)C3C(=O)NC(C)(C)C)cc2[nH]1 (centres undefined) | nt | nt | 0.9% | nt
O=C(Nc1nc2ccccc2s1)C1CCN(S(=O)(=O)c2cc([N+](=O)[O-])ccc2Cl)CC1 | 7.7% | -20.8% | -24.4% | 7.94µM*
CN(C)c1ccc(C=NC(CO)C(O)c2ccc([N+](=O)[O-])cc2)cc1 (centres undefined) | 1.9% | 2.5% | -2.9% | -11.3%
COc1ccccc1OCc1ccc(C(=O)NC(C)(C)C)o1 | -1.8% | 0.2% | 7.8% | 0.4%
O=C(O)c1ccccc1-c1ccc(/C=c2\sc3nc4cc(Br)cnc4n3c2=O)o1 | -0.1% | -25.1% | 10.6µM* | -38.0%
COc1ccc(C2CC(=O)N3CN(C4CCCCC4)CSC3=C2C#N)cc1 (centres undefined) | 4.1% | nt | nt | nt
Clc1ccc(-c2noc(CN3CCN(c4ccccc4)CC3)n2)cc1 | ? | 2.4% | -2.1% | -15.7%
COC(=O)c1ccccc1NC1c2ccccc2C(=O)N1c1cccnc1 (centres undefined) | ? | 3.3% | 46.9% | 7.08µM*
O=C(NC(Cc1nn[nH]n1)C(=O)OCc1ccccc1)OCc1ccccc1 (centres undefined) | nt | nt | -4.2% | nt
Cc1ccccc1-c1nnc(SCC(=O)Nc2ccc3c(c2)OCCO3)n1N | ? | -2.3% | -3.9% | -22.7%
C/C(=N\Nc1nnc(C)c(=O)[nH]1)C(=O)O | -4.1% | 3.54µM* | -31.1% | -5.6%
COc1ccc(N/N=C(/C(C)=O)N2CCCc3ccccc32)cc1 | -4.7% | -29.8% | 15.8µM* | -9.9%
CCCn1cnc2c(N)c(C)c(C)cc21 | 6.0% | 0.9% | -7.0% | 0.316µM*
Cc1nc(CS(=O)(=O)c2ccc(Cl)cc2)cc(Sc2ccccc2Cl)n1 | 5.0% | 0.2% | 2.9% | 3.55µM*
COc1ccc(C(=O)c2no[n+]([O-])c2C(=O)c2ccc(OC)cc2)cc1 | 1.0% | ? | -3.4% | -14.0%
Cc1noc(C)c1S(=O)(=O)N1CCN(Cc2ccc3c(c2)OCO3)CC1 | -16.2% | 11.0% | -5.9% | 7.08µM*
Cc1cc(C)c(C(O)c2ncc(-c3ccccc3F)[nH]2)c(C)c1 (centres undefined) | nt | nt | 0.0% | nt
CCN(CC)CCCn1c(=S)[nH]c2cc(Cl)ccc2c1=O | ? | -0.5% | -0.9% | 28.2µM*
SMILES | AmpC inh detg | Giardia FBPA inh | AMA1 RON2 block | AmpC no deterg
N=C1CCC(=N)c2c1c(O)c1ccccc1c2O | -10.2% | 6.29µM* | 20µM* | -53.3%
CC(NS(=O)(=O)c1ccc2c(c1)CCN2C(=O)CCCC(=O)O)c1ccccc1 (centres undefined) | 1.4% | nt | nt | nt
S=c1[nH]nc(COc2ccccc2)n1/N=C/C=C/c1ccco1 | -1.4% | ? | 45.0% | 15.8µM*
COc1cccc(OCc2cc(/C=N/Nc3ccc(C(=O)O)cc3)ccc2OC)c1 | 5.0% | -5.1% | -2.4% | 17.8µM*
CN(C(=O)c1cccc(NC(=O)Cc2cccc(NC(=O)C3CCCN(C(=O)C4CCCCC4)C3)c2)c1)C1CCC1 (centres undefined) | nt | nt | -8.9% | nt
CC1=NN(c2ccc(C(=O)O)c(N)c2)C(=O)C1 | -8.8% | 7.06µM* | -13.8% | -23.4%
Cc1cc(C)nc(N/N=C/c2ccccc2OCc2ccc(Br)cc2)n1 | -12.4% | -8.7% | 12.3% | 17.8µM*
O=C(c1ccc(Br)o1)N1CCN(c2ccc3nnc(-c4ccc(F)cc4)n3n2)CC1 | ? | -0.7% | -8.6% | 0.562µM*
CC1(C(=O)NS(=O)(=O)c2cccc(Cl)c2)CCN1C(=O)Cc1cc(F)ccc1F (centres undefined) | nt | nt | -1.6% | nt
